According to PubChem BioAssay:
Active and inactive are the calls of the source.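 Rule for the calls: active = inhibition at or above 50% at 10 µM; inactive = inhibition below 50%.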

Test: inhibitors of Sendai virus-induced IRF3 signaling, primary screen, TLR/RLR signaling modifier project, cell-based, Sendai virus stimulus, luciferase, 10K MLSCN set (AID 602276);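 note: firefly luciferase from ISG56 promoter only with Renilla not read in this screen; 0% = Sendai virus plus DMSO and 100% = medium plus DMSO without virus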
Conditions: HEK293 RL24 IRF3 luciferase reporter, at 10 µM, stronger effect = higher value

Compound | inhibition
Cc1ccc(C(=O)NC(Cc2c[nH]c3ccccc23)C(=O)O)o1 (stereo unspecified) | -7.86% (inactive)
N/C(=N/O)c1nc(N2CCCC2)nc(N(c2ccccc2)c2ccccc2)n1 | 13.2% (inactive)
COC(=O)c1nnn(-c2ccccc2)c1N | 6.82% (inactive)
CCOC(=O)c1cc2c(=O)n3cccc(C)c3nc2n(CC2CCCO2)c1=NC(C)=O (stereo unspecified) | 3.59% (inactive)
CCOC(=O)Nc1cc(OC)c(OC)cc1Cc1nccc2cc(OC)c(OC)cc12 | -7.98% (inactive)
CCN(CC)S(=O)(=O)c1ccc(Br)c(OC)c1 | 18.3% (inactive)
CCOc1ccc2nc(SCc3ccc(C(=O)OC)o3)[nH]c2c1 | 8.32% (inactive)
Nc1nc2n(n1)C(c1cccc(Br)c1)CC(c1ccc(F)cc1)N2 (stereo unspecified) | 2.63% (inactive)
CCc1[nH]nc2c1C1(CCN(C(=O)OCc3ccccc3)CC1)C(C#N)=C(N)O2 | 17.6% (inactive)
Cc1cc(=O)n2nc(-c3ccccc3)sc2n1 | -17.6% (inactive)
CC(=O)OCCNc1cc(N2CCN(C)CC2)c2noc3c2c1C(=O)c1ccccc1-3 | 27.6% (inactive)
N#Cc1c(NCc2ccccc2)ccnc1NCc1cccnc1 | -0.363% (inactive)
CCCCc1c(O)nc(N2CCN(Cc3ccccc3)CC2)[nH]c1=O | 12.1% (inactive)
N#CC1=C(N)N(c2ccc(Oc3ccccc3)cc2)C(=O)C1 | 5.59% (inactive)
CCc1ccccc1NC(=O)CCc1nc(-c2ccc(C)cc2)no1 | 14.1% (inactive)
c1ccc(OCCCn2nnc(-c3cccnc3)n2)cc1 | 2.51% (inactive)
